An excerpt weighted towards active compounds, which were near 1.3% of everything screened.
Vif-A3F inh: qHTS for Inhibitors of Vif-A3F Interactions: qHTS | HeLa A3F-eYFP + Vif (tagged APOBEC3F with the HIV-1 protein that degrades it), YFP fluorescence increase | Potency, µM (doses to about 46.1 µM), without a hit: top-dose activity, negative = active | actives 0.2% (n = 390,000) | AID 602313, 2012; also: potency is read from the fitted curve at half-maximal effect; % of control where 0% means no effect; nearly all actives have a fitted effect of over 65% in size
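HeLa cells stably expressing A3F-eYFP plus Vif, plated and incubated overnight at 37 deg C, then exposed to compounds overnight at 37 deg C. Blocked degradation read as raised yellow fluorescence (Ex 488/Em 500-530).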
Vif-A3G inh: qHTS for Inhibitors of Vif-A3G Interactions: qHTS. DNA dC->dU-editing enzyme APOBEC-3G (Homo sapiens), Q9HC16. HeLa A3G-eYFP + Vif (tagged APOBEC3G with the HIV-1 protein that degrades it), YFP fluorescence, overnight. Potency, µM (top dose mostly 46.1 µM), for the others: at the highest dose activity, negative = active, most hits filed as inhibitors. actives 0.076% (n = 410,000). AID 602310, 2012; also: potency is read from the fitted curve at half-maximal effect; % is scaled to controls: 0 for no effect and ±100 for the full control effect; nearly all actives have a fitted effect of over 60% in size
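Read-out is eYFP fluorescence (Ex 488/Em 500-530) from Vif-expressing HeLa A3G-eYFP cells; more signal means A3G escaped Vif-mediated degradation. Cells plated overnight, compound pinned in, incubated overnight at 37 deg C.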
12-LOX inh: Primary qHTS assay for inhibitors of human arachidonate 12S-lipoxygenase (ALOX12): Round 2; purified 12hLO, xylenol orange hydroperoxide absorbance; Potency, µM (highest dose often 108 µM), without a hit: at the top dose activity change, negative = inhibition, hits mostly inhibitors; actives 1.1% (n = 580,000); also: potency is read from the fitted curve at half-maximal effect; % is scaled to controls: 0 for no effect and ±100 for the full control effect
Target sequence (P18054 whole entry, looked up): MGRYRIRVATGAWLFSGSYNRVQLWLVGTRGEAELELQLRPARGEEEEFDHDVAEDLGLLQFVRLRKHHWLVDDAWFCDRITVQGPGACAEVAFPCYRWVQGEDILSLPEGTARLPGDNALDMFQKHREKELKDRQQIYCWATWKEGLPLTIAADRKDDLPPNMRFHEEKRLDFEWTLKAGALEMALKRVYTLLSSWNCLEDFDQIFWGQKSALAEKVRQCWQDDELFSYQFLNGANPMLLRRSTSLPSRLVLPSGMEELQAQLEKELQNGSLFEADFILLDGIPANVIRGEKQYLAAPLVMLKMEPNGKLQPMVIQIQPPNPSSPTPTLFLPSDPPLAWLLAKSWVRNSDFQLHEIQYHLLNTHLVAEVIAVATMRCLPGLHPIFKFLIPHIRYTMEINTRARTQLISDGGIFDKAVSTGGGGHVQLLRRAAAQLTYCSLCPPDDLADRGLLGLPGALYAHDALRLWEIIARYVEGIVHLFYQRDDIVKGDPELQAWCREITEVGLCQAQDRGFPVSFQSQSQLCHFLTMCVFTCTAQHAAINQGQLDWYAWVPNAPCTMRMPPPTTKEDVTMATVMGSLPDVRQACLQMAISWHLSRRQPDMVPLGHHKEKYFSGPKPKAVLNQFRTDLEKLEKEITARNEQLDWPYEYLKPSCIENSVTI
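Purified human 12hLO (150 nM final) in 25 mM Hepes, 0.01% Triton X-100, pH 7.0 was preincubated 15 min at room temperature with compound. Then 40 uM arachidonic acid was added, 30 min. Hydroperoxide was read by Fe-XO absorbance ratio 573/405 nm.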
TRPML1 blocker: qHTS for Inhibitors of the Human Mucolipin Transient Receptor Potential 1 (TRPML1); Mucolipin-1 (Homo sapiens), Q9GZU1; TRPML1-inducible cells, Ca2+ dye fluorescence, FDSS; active compounds read low; inhibition of EC80 agonist-evoked calcium signal; AID 624415, 2012; actives 0.02% (n = 390,000); activity change, negative = inhibition, % (no concentration beside the values); in the data active = activity change below about -50%; inconclusive = between about -30% and that limit;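 also: stimulus is agonist 54-4 at its EC80 concentration; % is scaled to controls: 0 for no effect and ±100 for the full control effect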
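Calcium fluorescence in TRPML1-DL cells induced overnight with Tet: a 110 s read after compound pin addition, then a 110 s antagonist read after challenge with 54-4 at 4 uM final (EC80).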
TRPML1 agonist: qHTS for Agonists of the Human Mucolipin Transient Receptor Potential 1 (TRPML1) | TRPML1-expressing cells, Ca2+ dye fluorescence, FDSS | activation, % (no concentration beside the values) | actives 0.12% (n = 410,000); in the data active = activation above about 50%; inconclusive = mostly about 30% to 49%; also: 0% is about no effect
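Cells: TRPML1-DL, 1X Tet inducer, ~16 h at 37 degrees C/5% CO2. Dye: ABD Ca8 no-wash + quencher, 45-90 min RT. Read: 10 s baseline, compound add, 110 s agonist phase; 54-4 EC80 (4uM final), 110 s antagonist phase.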
Glioma ERSR ind: qHTS for Inducers of the Endoplasmic Reticulum Stress Response (ERSR) in Human Glioma: qHTS | U87-MG GRP78 promoter luciferase reporter, 16 h | Potency, µM, without a hit: at the highest dose activation, most hits filed as activators | actives 0.02% (n = 420,000) | AID 602332, 2012; also: potency is read from the fitted curve at half-maximal effect; series mostly up to about 76 µM; % of control where 0% means no effect; nearly all actives have a fitted effect of over 35% in size
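Stably transfected U87-MG glioma cells carrying a GRP78-based luciferase sensor; 16 h compound incubation. Luminescence end-point read 10 min after Bright-Glo addition at room temperature.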
* hit, by the source's call; ? = inconclusive; · = not tested or not shown; [ ] = dose if it differs, or a comment. Unless noted, calls follow the shape of the dose curve; as a rule, active = well fitted curve in the direction sought with a large enough effect; inconclusive = small, poorly fitted or top-dose-only effect, or another doubt; inactive = no such curve, though single readings can be large; an effect the other way counts as inactive or inconclusive.

SMILES | Vif-A3F inh | Vif-A3G inh | 12-LOX inh | TRPML1 blocker | TRPML1 agonist | Glioma ERSR ind
O=C(c1ccc(COc2ccc(Cl)cc2)o1)N1CCN(Cc2ccc3c(c2)OCO3)CC1 | -1% | 3% | ? | 5 | 1 | -5%
CC(=O)c1c[nH]c2cc(F)ccc12 | · | · | 3% | · | · | ·
Cc1ccc(-c2cc(C(=O)OCC(=O)N(C)c3c(N)n(Cc4ccccc4)c(=O)[nH]c3=O)c3ccccc3n2)o1 | 7% | 1% | 7.1µM* | 3 | 1 | 0%
CC1(C(=O)OCC(=O)Nc2nc(-c3ccc(F)c(F)c3)cs2)CC1(Cl)Cl (stereo not drawn) | -2% | -4% | 56µM* | 11 | 1 | -7%
c1ccc2cc(-c3cc4ccccn4c3)ccc2c1 | -6% | -3% | ? | -2 | 1 | ?
CC(C)C(=O)NC(=S)Nc1ccccc1N1CCN(C(=O)c2ccc(Cl)cc2)CC1 | 14% | -10% | 45µM* | 3 | 4 | 0%
Cc1ccc2oc(/N=C(\N)NC(=O)C(C)(C)C)nc2c1 | 22µM* | 4% | 198% | 3 | 2 | -14%
C#Cc1ccc([C@H]2C=C(C(=O)O)O[C@@H](OCc3ccc(CO)cc3)C2)cc1 | -1% | 1% | 45µM* | 33 | 0 | -1%
Cc1cccc(C(=O)NC(=S)Nc2ccccc2C(=O)O)c1 | -3% | -7% | 40µM* | -16 | 2 | 0%
CCc1c(C)sc(NC(=O)CC#N)c1C#N | -24% | -9% | ? | -14 | 0 | -1%
Cc1ccc(Cc2c(-c3ccc(F)cc3)nc3cc(C)ccn23)cc1 | ? | ? | 20µM* | 42 | 2 | 0%
COc1ccc(C(C)=O)cc1CN1CCc2ccccc2C1 | · | · | -29% | · | · | ·
CCCCn1c(N)c(N(CCC(C)C)C(=O)COC(=O)c2ccc([N+](=O)[O-])s2)c(=O)[nH]c1=O | ? | -23% | -8% | 10 | 1 | 0%
Clc1cccc(CN2CCSCC2)c1 | 2% | -1% | 0.35µM* | 13 | -1 | 0%
Cc1[nH]c2ccccc2c1C(=O)CSc1ccc(Cl)cc1 | -24% | -11% | -20% | 31 | 0 | 5%
O=C1c2c(nc(CNCc3cccc(Cl)c3)n2Cc2ccccc2)NCCN1CCOc1ccccc1 | · | · | 39% | · | · | ·
Oc1ccccc1-c1cc(-c2ccco2)[nH]n1 | -9% | -9% | 20µM* | -15 | 0 | ?
CC1Cc2cc(-c3csc(NC(=O)Cc4ccccc4)n3)ccc2N1S(C)(=O)=O (stereo not drawn) | -15% | 2% | 14% | 4 | 1 | 0%
O=C(c1cccc(Cl)c1)N1CCC(c2nn(-c3ccc(Cl)cc3)c(=O)[nH]2)CC1 | · | · | 14µM* | · | · | ·
COCCNC(=O)CSc1cc(C)c2cc(C)cc(C)c2n1 | · | · | 43% | · | · | ·
CC(C)=CCc1cc(-c2oc3cc(O)cc(O)c3c(=O)c2O)ccc1O | 10% | 0% | 35µM* | · | · | 2%
C[C@H]1COC2=C1C(=O)C(=O)c1c2ccc2c1CCCC2(C)C | -2% | -25% | ? | · | · | -3%
CCN(CC)c1ccc(C=NNc2ccc([N+](=O)[O-])cn2)cc1 | 3.5µM* | ? | ? | 20 | 12 | -1%
COc1cc(/C=C/C(=O)OCC(=O)NNC(=O)c2cc(Cl)ccc2OC)ccc1O | -3% | 3% | 6% | 4 | 0 | 2%
O=C(Nc1ccc(Br)c(Cl)c1)c1ccc(-c2ccccc2)cc1 | · | · | -20% | · | · | ·
Cc1cc(NS(=O)(=O)c2ccc(Nc3nc(-c4ccc(C)c(C)c4)cs3)cc2)no1 | 1% | -9% | 4.5µM* | 18 | 0 | -5%
O=C(C1CC1)N1CCC2(CC1)NC(=O)N(c1cccc(Cl)c1)N2 | · | · | 1.4µM* | · | · | ·
CN(C)c1ccc(/C=C2/CCc3ccccc32)cc1 | · | -1% | · | · | 2 | -4%
COc1ccc(CNC(=O)Cc2c(C)c3ccc(OC)c(C)c3oc2=O)cc1OC | · | · | -1% | · | · | ·
